Assay results from PubChem BioAssay AID1159580 (chemical genetic matrix, 2015).
The campaign covered roughly 5,500 compounds. About 2,000 (36%) were called active. Roughly 18% stayed inconclusive and do not appear here. This is one part of the list. Values without a mark were called inactive. No stated cut-off is given here; in the data, active means normalized growth mostly below about 0.91 (no sharp cut-off); inconclusive means no clear call, values can overlap the other calls; inactive means mostly above about 0.92.

Experiment: chemical genetic growth profiling, strain panel (AID 1159580);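 further: tested at 20 µM; growth read once vehicle control cultures reached saturation at 30 °C; 1 = growth at the plate median or of vehicle wells; lower values mean less growth of the strain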
Conditions: S. cerevisiae deletion strains, growth OD
[1] = locus YAL040C, strain CLN3, active compounds read low
[2] = locus YCL061C, strain MRC1 (second series), active compounds read low
[3] = locus YDR363W, strain ESC2, active compounds read low
[4] = locus YER002W, strain NOP16, active compounds read low
[5] = locus YJR075W, strain HOC1, active compounds read low
[6] = locus YMR307W, strain GAS1, active compounds read low
[7] = locus YNL128W, strain TEP1, active compounds read low
[8] = locus YNL175C, strain NOP13, active compounds read low
[9] = locus YNL197C, strain WHI3, active compounds read low
[10] = locus YNL224C, strain SQS1, active compounds read low
[11] = locus YNL322C, strain KRE1, active compounds read low
[12] = locus YOR083W, strain WHI5 (second series), active compounds read low
[13] = locus YMR263W, strain SAP30, active compounds read low
[14] = locus YNL153C, strain GIM3, active compounds read low
[15] = locus YPL055C, strain LGE1, active compounds read low
[16] = locus YPL241C, strain CIN2, active compounds read low
[17] = locus YDR150W, strain NUM1, active compounds read low
[18] = locus YGR078C, strain PAC10, active compounds read low
[19] = locus YAL013W, strain DEP1, active compounds read low
[20] = locus YGR229C, strain SMI1, active compounds read low

Structure (SMILES)	normalized growth [1]	normalized growth [2]	normalized growth [3]	normalized growth [4]	normalized growth [5]	normalized growth [6]	normalized growth [7]	normalized growth [8]	normalized growth [9]	normalized growth [10]	normalized growth [11]	normalized growth [12]	normalized growth [13]	normalized growth [14]	normalized growth [15]	normalized growth [16]	normalized growth [17]	normalized growth [18]	normalized growth [19]	normalized growth [20]
OC[C@H]1O[C@@H](n2cnc3c(Nc4ccccc4)ncnc32)C(O)[C@H]1O (some centres undefined)	0.966	0.999	0.908	0.977	1.01	1.02	0.987	0.98	0.963	0.979	1.02	0.96								
Oc1ccc(C2CNCCc3c2cc(O)c(O)c3Cl)cc1 (centres undefined)	0.987	0.986	1.03	0.997		1.02	0.984	1	0.977	1.06	1.02	0.965	0.994	0.935	0.989	0.981				
Oc1cc2c(c(Cl)c1O)CCNCC2c1ccccc1 (centres undefined)	0.985	0.985	0.977	0.978	0.875 (active)	0.988		1.02	1.01	1.04	0.981	1.01	1.01	0.967	0.57 (active)	0.981	0.925 (active)	0.995		
CN1CCc2cc(O)c(O)cc2C(c2ccccc2)C1 (centres undefined)	1	0.997	1.02	1		0.998	1	1.01	1.01	1	1	1.01	1	1.01		1			1.02	
Cc1cccc(C2CN(C)CCc3c2cc(O)c(O)c3Cl)c1 (centres undefined)	1.01	0.988	1	1.01		1.01		1.01	1.01	1.01	0.973	1.01				0.996				
C=CCN1CCc2c(cc(O)c(O)c2Cl)C(c2ccccc2)C1 (centres undefined)	0.992	0.934 (active)	0.891	0.996		0.993		0.981	0.904	1.04	0.754 (active)	0.958	0.995	0.911			0.907 (active)		0.917	
C=CCN1CCc2c(cc(O)c(O)c2Br)[C@@H](c2ccccc2)C1	1.03		0.8 (active)	1				1.04	0.98	1.02		0.987		0.945		0.122 (active)				
CN1CCc2cc(Cl)c(O)cc2[C@@H](c2ccccc2)C1	1.01	1	1.01	1.04		0.993		1.01	0.995	1.01		1.03		1.02	0.995					1.03
C=CCN1CCc2cc(O)c(O)cc2C(c2ccccc2)C1 (centres undefined)	1.06	0.979	0.994	1.02		1	1.02	1.02	1.02	1	0.966	1.02	1	1.01				1.01	0.95	0.917
CN1CCc2c(cc(O)c(O)c2Cl)C(c2cccc(Cl)c2)C1 (centres undefined)	1.07	0.945	0.962	1.01	0.837 (active)	0.993		1	0.991	1.01	0.917	0.982			0.466 (active)	0.927 (active)				
